Reference: article PMC5540273 (PLoS ONE, 2017)

What was measured:
Settings in all cases: concentration: 1 μM, replicates: in singlicate; n = 1
HASPIN = system: T1, HASPIN
T1 construct: gene GSG2

HCK = system: HCK
HIPK1 = system: HIPK1
HIPK2 = system: HIPK2
HIPK3 = system: HIPK3
HIPK4 = system: HIPK4
HPK1 = system: HPK1
HUNK = system: HUNK
ICK = system: ICK
IGF1R = system: IGF1R
IKK-alpha = system: T2, IKK-alpha
T2 construct: gene CHUK

IKK-beta = system: T3, IKK-beta
T3 construct: gene IKBKB

IKK-epsilon = system: T4, IKK-epsilon
T4 construct: gene IKBKE

INSRR = system: INSRR
INSR = system: INSR
IRAK1 = system: IRAK1
IRAK3 = system: IRAK3
IRAK4 = system: IRAK4
ITK = system: ITK
[1] = system: JAK1(JH1domain-catalytic)
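Further: KINOMEscan kinase panel screen.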

| Structure (SMILES) | %Inh (HASPIN) [%] | %Inh (HCK) [%] | %Inh (HIPK1) [%] | %Inh (HIPK2) [%] | %Inh (HIPK3) [%] | %Inh (HIPK4) [%] | %Inh (HPK1) [%] | %Inh (HUNK) [%] | %Inh (ICK) [%] | %Inh (IGF1R) [%] | %Inh (IKK-alpha) [%] | %Inh (IKK-beta) [%] | %Inh (IKK-epsilon) [%] | %Inh (INSRR) [%] | %Inh (INSR) [%] | %Inh (IRAK1) [%] | %Inh (IRAK3) [%] | %Inh (IRAK4) [%] | %Inh (ITK) [%] | %Inh [1] [%] |
| --- | --- | --- | --- | --- | --- | --- | --- | --- | --- | --- | --- | --- | --- | --- | --- | --- | --- | --- | --- | --- |
| Cn1cc(-c2ccc3c(c2)CCN3C(=O)Cc2cc(F)cc(C(F)(F)F)c2)c2c(N)ncnc21 [GSK2635225] | 9 | 0 | 16 | 0 | 17 | 13 | 31 | 9 | 0 | 30 | 0 | 0 | 75 | 0 | 31 | 8 | 0 | 0 | 5 | 9 |
| NCCC(NC(=O)c1cc(Br)c(-c2ccnc3[nH]ccc23)s1)c1ccccc1.O=C(O)C(F)(F)F.O=C(O)C(F)(F)F (centres unmarked) [GSK1307810] | 97.6 | 0 | 53 | 9 | 67 | 93.3 | 69 | 0 | 0 | 0 | 52 | 57 | 17 | 0 | 0 | 96.8 | 9 | 0 | 7 | 79 |
| CN(c1ccc(NC(=O)Nc2cccc(Cl)c2)cc1)c1ccnc(N)n1.Cl [GW830707] | 32 | 0 | 0 | 18 | 0 | 79 | 0 | 51 | 7 | 0 | 0 | 0 | 8 | 3 | 0 | 0 | 31 | 0 | 0 | 0 |
| CC(C)c1nc(-c2cccc(NS(=O)(=O)c3c(F)cccc3F)c2)c(-c2ccnc(Nc3ccc(N4CCOCC4)nc3)n2)s1.Cl [GSK1723980] | 0 | 98.3 | 93.2 | 57 | 69 | 83 | 55 | 0 | 32 | 0 | 0 | 0 | 39 | 0 | 0 | 0 | 1 | 6 | 95.7 | 0 |
| CC(C)NCC(Cc1ccccc1)NC(=O)c1cc(Br)c(-c2ccnc3[nH]ccc23)s1.Cl.Cl (centres unmarked) [GSK1383281] | 89 | 0 | 30 | 0 | 35 | 91.6 | 44 | 0 | 11 | 4 | 0 | 23 | 30 | 0 | 0 | 15 | 2 | 12 | 3 | 35 |
| Cc1nn2c(=O)cc(N3CCO[C@H](C)C3)nc2n1Cc1cccc(Cl)c1Cl [GSK2373693] | 3 | 22 | 10 | 30 | 78 | 0 | 25 | 0 | 15 | 10 | 36 | 81 | 0 | 0 | 4 | 78 | 0 | 25 | 15 | 9 |
| CSc1ccc(NC2=C(c3ccc(Cl)cc3)C(=O)NC2=O)cc1 [SB-317658] | 0 | 32 | 2 | 3 | 7 | 6 | 9 | 4 | 19 | 3 | 0 | 0 | 10 | 30 | 4 | 0 | 0 | 0 | 0 | 0 |
| CCNc1nccc(-c2c(-c3ccc(F)cc3)ncn2C2CCN(C)CC2)n1 | 0 | 0 | 39 | 70 | 66 | 0 | 0 | 0 | 0 | 0 | 0 | 0 | 0 | 100 | 0 | 0 | 21 | 0 | 0 | 0 |
| Nc1ncc(-c2cn[nH]c2)c2scc(-c3ccc4c(c3)CCN4C(=O)Cc3ccccc3)c12 [GSK2593067] | 0 | 92.6 | 0 | 1 | 4 | 0 | 94 | 0 | 0 | 4 | 0 | 31 | 50 | 24 | 13 | 0 | 25 | 0 | 25 | 2 |
| CC(=O)Nc1cn2nc(Oc3cccc(NC(=O)c4cccc(C(F)(F)F)c4)c3)ccc2n1 | 0 | 98.2 | 35 | 0 | 0 | 19 | 59 | 43 | 0 | 8 | 0 | 0 | 0 | 0 | 0 | 0 | 44 | 0 | 0 | 32 |
